For one compound, residual activity results are on record in ChEMBL document CHEMBL2218924, “A broad activity screen in support of a chemogenomic map for kinase signalling research and drug discovery” (Biochem J, 2013).

Usually residual activity stands for the signal under treatment as a percentage of the control signal.

Assay [1] deals with T1, Serine/threonine-protein kinase TBK1 (Homo sapiens) (UniProt Q9UHD2).
T1 sequence (whole entry): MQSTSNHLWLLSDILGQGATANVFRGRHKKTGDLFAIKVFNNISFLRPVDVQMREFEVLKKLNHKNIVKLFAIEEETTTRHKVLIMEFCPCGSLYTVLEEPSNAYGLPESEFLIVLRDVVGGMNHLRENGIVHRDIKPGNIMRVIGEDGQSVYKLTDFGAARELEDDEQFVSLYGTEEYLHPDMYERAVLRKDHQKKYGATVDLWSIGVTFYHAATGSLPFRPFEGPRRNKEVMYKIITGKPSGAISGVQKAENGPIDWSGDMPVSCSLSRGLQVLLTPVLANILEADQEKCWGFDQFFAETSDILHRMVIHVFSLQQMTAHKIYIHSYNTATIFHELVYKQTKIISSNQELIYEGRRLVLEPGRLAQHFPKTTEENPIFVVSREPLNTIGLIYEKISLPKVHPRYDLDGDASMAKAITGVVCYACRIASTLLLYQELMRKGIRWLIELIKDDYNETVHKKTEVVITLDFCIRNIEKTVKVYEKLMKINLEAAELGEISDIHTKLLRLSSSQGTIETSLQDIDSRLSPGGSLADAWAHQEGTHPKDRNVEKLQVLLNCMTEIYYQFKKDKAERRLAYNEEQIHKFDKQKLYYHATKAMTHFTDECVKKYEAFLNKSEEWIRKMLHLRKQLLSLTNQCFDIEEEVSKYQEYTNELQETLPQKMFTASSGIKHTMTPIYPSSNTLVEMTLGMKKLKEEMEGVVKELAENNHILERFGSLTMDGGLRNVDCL
The conditions noted are these: at 10 µM.

In assay [2] the target is T2, TGF-beta receptor type-1 (Homo sapiens) (UniProt P36897).
T2 sequence (whole entry): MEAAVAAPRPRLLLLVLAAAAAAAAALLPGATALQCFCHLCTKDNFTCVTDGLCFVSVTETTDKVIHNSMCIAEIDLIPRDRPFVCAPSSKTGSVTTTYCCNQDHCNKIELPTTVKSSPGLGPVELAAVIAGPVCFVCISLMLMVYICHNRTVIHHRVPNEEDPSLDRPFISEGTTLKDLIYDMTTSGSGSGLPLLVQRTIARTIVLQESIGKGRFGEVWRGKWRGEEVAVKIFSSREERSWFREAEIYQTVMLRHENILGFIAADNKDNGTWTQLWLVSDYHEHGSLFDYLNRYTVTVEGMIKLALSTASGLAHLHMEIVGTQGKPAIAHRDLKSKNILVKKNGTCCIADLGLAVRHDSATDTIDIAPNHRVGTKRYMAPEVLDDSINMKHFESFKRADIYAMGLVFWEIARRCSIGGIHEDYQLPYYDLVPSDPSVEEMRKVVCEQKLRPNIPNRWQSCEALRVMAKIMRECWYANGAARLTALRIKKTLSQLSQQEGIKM
The following applies: at 1 µM.

The target of assay [3] is T2, TGF-beta receptor type-1 (Homo sapiens). The following applies: at 10 µM.
Assay [4] addresses Insulin-like growth factor 1 receptor (Homo sapiens) (UniProt P08069). The conditions noted are these: at 1 µM.
For assay [5] the target is unchanged. The following applies: at 10 µM.
Assay [6] deals with T3, Inhibitor of nuclear factor kappa-B kinase subunit alpha (Homo sapiens) (UniProt O15111).
T3 sequence (whole entry): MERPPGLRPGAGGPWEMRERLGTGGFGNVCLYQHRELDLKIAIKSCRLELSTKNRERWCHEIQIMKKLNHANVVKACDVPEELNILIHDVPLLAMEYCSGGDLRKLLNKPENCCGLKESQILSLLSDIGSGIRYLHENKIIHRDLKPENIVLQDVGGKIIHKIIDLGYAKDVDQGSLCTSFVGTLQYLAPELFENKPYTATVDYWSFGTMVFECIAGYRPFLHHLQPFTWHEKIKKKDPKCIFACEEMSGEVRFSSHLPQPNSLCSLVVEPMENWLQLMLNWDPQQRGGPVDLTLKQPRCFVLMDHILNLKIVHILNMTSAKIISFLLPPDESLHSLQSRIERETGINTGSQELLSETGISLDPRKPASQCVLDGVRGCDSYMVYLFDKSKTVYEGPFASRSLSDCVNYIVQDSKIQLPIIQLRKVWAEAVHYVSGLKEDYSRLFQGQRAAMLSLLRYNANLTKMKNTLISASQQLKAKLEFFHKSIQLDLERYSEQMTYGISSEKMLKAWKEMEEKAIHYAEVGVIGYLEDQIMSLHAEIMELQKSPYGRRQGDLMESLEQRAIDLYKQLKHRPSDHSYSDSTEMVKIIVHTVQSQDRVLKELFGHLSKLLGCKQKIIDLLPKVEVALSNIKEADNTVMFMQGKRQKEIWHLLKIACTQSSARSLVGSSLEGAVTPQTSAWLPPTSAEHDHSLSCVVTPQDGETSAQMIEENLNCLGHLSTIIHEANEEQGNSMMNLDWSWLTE
The following applies: at 1 µM.

Assay [7] concerns the target T3, Inhibitor of nuclear factor kappa-B kinase subunit alpha (Homo sapiens). The following applies: at 10 µM.
Assay [8] addresses T4, Inhibitor of nuclear factor kappa-B kinase subunit beta (Homo sapiens) (UniProt O14920).
T4 sequence (whole entry): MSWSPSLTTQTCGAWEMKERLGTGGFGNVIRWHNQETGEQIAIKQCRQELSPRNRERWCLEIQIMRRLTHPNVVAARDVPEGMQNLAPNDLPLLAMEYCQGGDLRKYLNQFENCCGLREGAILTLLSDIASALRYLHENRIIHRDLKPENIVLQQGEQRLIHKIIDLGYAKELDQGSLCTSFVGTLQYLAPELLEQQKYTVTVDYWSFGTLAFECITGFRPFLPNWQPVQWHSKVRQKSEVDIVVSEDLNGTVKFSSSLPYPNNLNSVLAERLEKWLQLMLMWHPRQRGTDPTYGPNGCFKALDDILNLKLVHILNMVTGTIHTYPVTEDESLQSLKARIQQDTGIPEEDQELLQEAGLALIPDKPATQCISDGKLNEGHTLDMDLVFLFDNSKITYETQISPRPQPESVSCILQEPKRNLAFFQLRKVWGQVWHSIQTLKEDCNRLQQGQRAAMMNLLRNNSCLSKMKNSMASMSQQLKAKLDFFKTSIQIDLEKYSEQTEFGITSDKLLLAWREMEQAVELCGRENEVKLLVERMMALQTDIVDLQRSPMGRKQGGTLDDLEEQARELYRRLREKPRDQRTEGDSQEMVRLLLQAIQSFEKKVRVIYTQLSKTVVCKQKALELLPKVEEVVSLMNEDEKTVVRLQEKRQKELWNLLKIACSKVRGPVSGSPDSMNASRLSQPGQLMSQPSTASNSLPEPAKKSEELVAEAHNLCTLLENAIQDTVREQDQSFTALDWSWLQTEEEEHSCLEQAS
The conditions noted are these: at 1 µM.

Assay [9] concerns the target T4, Inhibitor of nuclear factor kappa-B kinase subunit beta (Homo sapiens). The conditions noted are these: at 10 µM.
Assay [10] deals with Insulin receptor (Homo sapiens) (UniProt P06213). The conditions noted are these: at 1 µM.
Sequence of Insulin receptor (Homo sapiens) (P06213 28-758 limits assumed): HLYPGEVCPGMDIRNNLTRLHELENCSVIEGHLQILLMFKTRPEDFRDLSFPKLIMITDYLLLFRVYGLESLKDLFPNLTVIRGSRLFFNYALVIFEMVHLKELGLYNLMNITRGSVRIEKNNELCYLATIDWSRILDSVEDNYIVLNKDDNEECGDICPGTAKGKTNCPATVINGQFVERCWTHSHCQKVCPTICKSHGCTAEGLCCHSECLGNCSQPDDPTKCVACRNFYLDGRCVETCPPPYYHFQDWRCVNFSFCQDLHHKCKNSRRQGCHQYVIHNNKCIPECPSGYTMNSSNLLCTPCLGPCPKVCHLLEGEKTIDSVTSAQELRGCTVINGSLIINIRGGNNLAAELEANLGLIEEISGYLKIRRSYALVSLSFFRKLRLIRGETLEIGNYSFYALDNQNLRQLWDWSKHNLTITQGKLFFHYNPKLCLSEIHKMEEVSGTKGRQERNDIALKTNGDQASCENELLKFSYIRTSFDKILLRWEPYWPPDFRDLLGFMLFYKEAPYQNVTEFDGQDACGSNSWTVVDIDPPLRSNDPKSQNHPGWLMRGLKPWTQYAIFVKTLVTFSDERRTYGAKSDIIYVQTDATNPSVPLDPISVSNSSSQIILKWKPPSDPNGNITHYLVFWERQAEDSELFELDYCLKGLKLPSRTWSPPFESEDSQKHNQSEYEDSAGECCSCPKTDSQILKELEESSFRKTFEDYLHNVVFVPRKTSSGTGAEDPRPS
Sequence of Insulin receptor (Homo sapiens) (P06213 763-1382 limits assumed): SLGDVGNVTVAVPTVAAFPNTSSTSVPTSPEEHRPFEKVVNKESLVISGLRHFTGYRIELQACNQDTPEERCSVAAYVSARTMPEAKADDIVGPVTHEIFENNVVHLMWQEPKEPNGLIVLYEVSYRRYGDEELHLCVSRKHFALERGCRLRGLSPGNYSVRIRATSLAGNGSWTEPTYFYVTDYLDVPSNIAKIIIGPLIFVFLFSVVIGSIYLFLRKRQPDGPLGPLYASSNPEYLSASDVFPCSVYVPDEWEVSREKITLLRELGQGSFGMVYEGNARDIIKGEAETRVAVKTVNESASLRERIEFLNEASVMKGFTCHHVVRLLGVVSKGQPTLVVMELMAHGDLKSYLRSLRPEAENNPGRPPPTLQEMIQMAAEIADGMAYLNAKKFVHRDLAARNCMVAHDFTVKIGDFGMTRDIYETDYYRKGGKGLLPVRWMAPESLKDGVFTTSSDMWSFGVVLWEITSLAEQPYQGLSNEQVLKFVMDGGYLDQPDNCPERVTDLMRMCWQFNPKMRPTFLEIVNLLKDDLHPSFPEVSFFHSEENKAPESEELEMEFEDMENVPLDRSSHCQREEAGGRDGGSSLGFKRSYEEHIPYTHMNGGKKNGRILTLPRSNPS

Sequence of Insulin-like growth factor 1 receptor (Homo sapiens) (P08069 31-736 limits assumed): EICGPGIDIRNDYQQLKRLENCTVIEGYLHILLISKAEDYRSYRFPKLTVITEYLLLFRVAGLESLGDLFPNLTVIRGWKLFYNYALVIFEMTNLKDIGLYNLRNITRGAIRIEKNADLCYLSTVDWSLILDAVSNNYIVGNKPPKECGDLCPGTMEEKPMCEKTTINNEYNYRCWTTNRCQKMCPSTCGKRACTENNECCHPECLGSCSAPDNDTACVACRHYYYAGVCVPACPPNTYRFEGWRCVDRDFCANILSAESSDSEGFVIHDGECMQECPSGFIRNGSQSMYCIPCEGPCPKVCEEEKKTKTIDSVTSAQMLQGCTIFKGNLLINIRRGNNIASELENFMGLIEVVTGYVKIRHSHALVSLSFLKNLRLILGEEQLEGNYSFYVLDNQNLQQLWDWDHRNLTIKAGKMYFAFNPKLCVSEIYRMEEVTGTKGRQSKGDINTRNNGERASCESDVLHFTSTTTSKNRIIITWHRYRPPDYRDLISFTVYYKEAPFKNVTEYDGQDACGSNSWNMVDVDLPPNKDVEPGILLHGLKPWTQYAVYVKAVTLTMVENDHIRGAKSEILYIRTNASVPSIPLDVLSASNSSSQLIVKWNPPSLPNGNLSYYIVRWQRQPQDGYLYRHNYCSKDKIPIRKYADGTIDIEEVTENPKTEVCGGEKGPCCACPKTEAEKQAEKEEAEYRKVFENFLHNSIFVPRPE
Sequence of Insulin-like growth factor 1 receptor (Homo sapiens) (P08069 741-1367 limits assumed): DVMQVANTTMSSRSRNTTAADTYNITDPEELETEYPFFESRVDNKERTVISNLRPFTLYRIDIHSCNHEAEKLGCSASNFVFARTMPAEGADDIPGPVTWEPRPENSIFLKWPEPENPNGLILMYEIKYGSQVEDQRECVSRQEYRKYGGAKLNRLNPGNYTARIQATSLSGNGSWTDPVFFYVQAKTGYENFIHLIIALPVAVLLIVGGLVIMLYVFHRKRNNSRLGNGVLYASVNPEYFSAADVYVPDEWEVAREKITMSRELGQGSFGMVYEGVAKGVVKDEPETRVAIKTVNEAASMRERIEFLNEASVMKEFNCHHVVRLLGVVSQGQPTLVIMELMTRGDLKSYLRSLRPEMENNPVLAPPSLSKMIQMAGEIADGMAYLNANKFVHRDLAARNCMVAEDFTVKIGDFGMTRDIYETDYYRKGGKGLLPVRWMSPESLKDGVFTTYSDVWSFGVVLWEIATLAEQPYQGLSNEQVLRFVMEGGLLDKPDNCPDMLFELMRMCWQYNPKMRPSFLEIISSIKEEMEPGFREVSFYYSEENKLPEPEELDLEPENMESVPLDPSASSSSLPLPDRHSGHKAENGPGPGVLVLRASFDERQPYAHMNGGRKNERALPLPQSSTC

In the case of `CC(C)n1cnc2/c(=N/c3cccc(Cl)c3)nc(NCCO)[nH]c21`, the residual activity was found to be 33% in assay [1]; 79% in [2]; 85% in assay [3]; 72% in assay [4]; 31% in assay [5]; 114% in assay [6]. In addition, the residual activity amounted to 98% in [7], 102% in assay [8], 85% in assay [9] and 83% in [10].
